# About 820 (0.29%) of roughly 280,000 compounds were called active. Another 1% or so got no clear call; they are omitted. Calls come from the whole dose curve; as a rule, active = well fitted curve in either direction with a large enough effect; inconclusive = small, poorly fitted or top-dose-only effect; inactive = flat fitted curve, though single readings scatter. The list comes from a sample in which actives are over-represented; it also holds similar structures and randomly drawn compounds.
# Assay: Total Fluorescence Counterscreen for Inhibitors of the Interaction of Thyroid Hormone Receptor and Steroid Receptor Coregulator 2
# Details: TRb/SRC2 Texas Red total fluorescence interference; series mostly up to 106 µM; fluorescence change, negative = quenching: at the top concentration
# Outline: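 Human TRb ligand-binding domain at 0.6 uM with 20 nM Texas Red SRC2 peptide in Tris buffer containing 1 uM T3 and 5% DMSO, incubated with compound 5 h at ambient temperature. Total fluorescence (555/632 nm) calculated as parallel + 2 × perpendicular.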
# % is set by controls: 0 for no effect and ±100 for the full control effect; potency is the fitted concentration of half-maximal effect; tags give direction and shape of the fitted curve or compound fluorescence and quenching.
SMILES,"fluorescence change, negative = quenching",Potency
Cc1ccc(CN2CCCn3nc(C(=O)NCc4ccccc4Cl)cc3C2=O)cc1,-1.63% (inactive),
Fc1ccc(-c2nn(-c3ccccc3Cl)c3c2cnc2ccccc23)cc1,1.1% (inactive),
CC(=O)N(CCN(C(C)=O)C(C)=O)C(C)=O,-0.655% [at 201 µM] (inactive),
CCOc1cccc(C(=O)Nc2nnc(S(=O)(=O)N(C)c3ccc(C)cc3)s2)c1,-11.7% (inactive),
N#C/C(=C\c1ccc(N2CCOCC2)o1)C(=O)N1CCOCC1,0.512% (inactive),
CCn1c2ccccc2c2cc(NC(=O)COc3ccc(C)cc3C)ccc21,-2.08% (inactive),
COc1ccccc1NC(=O)c1cc(S(=O)(=O)NCCc2ccccc2)ccc1F,-1.18% (inactive),
Cc1c2cnn(-c3ccccc3)c(=O)c2c(C)n1C(C)C(=O)Nc1ccc(Br)cc1F (configuration not stated),-3% (inactive),
CCOC(=O)c1c(NC(=O)Cc2coc3ccc(CC)cc23)sc2c1CCC2,7.09% (inactive),
N#C/C(=C/c1ccc(N2CCCCC2)o1)C(=O)NCCc1c[nH]c2ccccc12,-0.527% (inactive),
O=C(Nc1ccc2c(c1)OCCO2)c1ccc(Cl)c(S(=O)(=O)N2CCCCC2)c1,0.377% (inactive),
CCCSc1nc2sc3c(c2c(=O)n1-c1cccc(Br)c1)CC(C)(C)OC3,-1.43% (inactive),
CCOc1ccc(N2CC(C)Cn3c2nc2c3c(=O)n(Cc3c(F)cccc3Cl)c(=O)n2C)cc1 (configuration not stated),-2.1% (inactive),
CC(Nc1ccc(-c2nc(-c3ccco3)no2)cc1[N+](=O)[O-])c1ccccc1 (configuration not stated),-1.44% (inactive),
C=Cc1ccc(Cn2c(C(=O)O)c(CNC3CCCC3)c3ccc(C)cc32)cc1,-1.04% (inactive),
O=[N+]([O-])c1cccc(S(=O)(=O)N2CCCCCC2)c1,-2.2% (inactive),
COc1cccc(NC(=O)C2CCN(c3cc(C)nc4c(-c5ccc(Cl)cc5)c(C)nn34)CC2)c1,,89.1 µM [quencher] (active)
Cc1cccc(CSc2nc3ccncc3n2CC(=O)N(C)C2CCCCC2)c1,-0.651% (inactive),
C[Si](C)(C)N[Si](C)(C)C,-1.52% [at 201 µM] (inactive),
CCOC(=O)c1cccc(NC(=O)c2cc(S(=O)(=O)N3CCCC(C)C3)cn2C)c1 (configuration not stated),0.77% (inactive),
COc1ccc(CCC(=O)NCc2ccc3c(c2)CCN3C(=O)c2ccc(F)cc2)cc1,-12.6% (inactive),
COc1cc(NC(=O)c2cc(C3CC3)nc3c2c(C)nn3-c2ccccc2)cc(OC)c1,-0.897% (inactive),

SMILES,"fluorescence change, negative = quenching",Potency
CC(C)CC(=O)Nc1nnc(S(=O)(=O)N(C)c2ccc(Cl)cc2)s1,-12.2% (inactive),
COc1ccccc1NC(=O)c1cc(C2CC2)nc2c1c(C)nn2-c1ccc(C)cc1,-0.295% (inactive),
CCn1cc2nc(SCc3cccc(F)c3)n(CCc3ccccc3)c(=O)c2n1,-0.462% (inactive),
COc1cc(OC)cc(-c2nc3nc(C)c(CCC(=O)Nc4ccccc4)c(C)n3n2)c1,-5.62% (inactive),
COc1cccc(CN2C(=O)CCC2(C)C(=O)NC2CCCCCC2)c1 (configuration not stated),1.09% (inactive),
COc1ccc(CCNC(=O)CCCCn2c(=O)c3ccccc3n(Cc3ccccc3C)c2=O)cc1OC,10.7% (inactive),
COc1ccc(OC)c(NC(=O)CSC2=Nc3ccccc3C3=NC(CC(=O)NCc4ccc(F)cc4)C(=O)N23)c1 (configuration not stated),-3.96% (inactive),
CC(C)(C)OC(=O)N1CCC(c2c(C(=O)NCc3ccccn3)cnn2-c2ccc(F)cc2)CC1,-1.16% (inactive),
CCOc1cc(NC(=S)NCCCOC)c(OCC)cc1NC(=O)c1ccco1,,7940 µM [quencher] (active)
CCC(=O)Nc1cccc(C(=O)OCc2cc(=O)n3nc(CC)sc3n2)c1,-0.224% (inactive),
Cn1c(=O)[nH]c(=O)c2c1nc(NCCc1ccccc1)n2Cc1ccc(F)cc1,-0.664% (inactive),
COc1ccc(CNc2nc(-c3ccc(Cl)cc3)nn2S(=O)(=O)c2ccc(C)cc2)cc1,-14.6% (inactive),
Cc1ccc(-n2nc(C)c3c(C)cc(=O)n(CC(=O)Nc4ccc(C(C)C)cc4)c32)cc1,3.88% (inactive),
COCCOC(=O)c1sc(=S)n(CCOC)c1N,,50.1 µM [fluorescent] (active)
O=C(CN1CCSc2ccccc21)N1CCN(c2ccccc2)CC1,-0.0734% (inactive),
CCOC(=O)c1ccc(CSc2nnc3cc(C)c4ccccc4n23)cc1,,1.41 µM [quencher] (active)
CCCNC(=O)C(CC)n1nc(CC)n2c(cc3oc(C)cc32)c1=O (configuration not stated),,22.4 µM [quencher] (active)
CCOC(=O)c1ccc(NC(=O)c2csc3c2CCCCC3)cc1,0.898% (inactive),
COc1ccccc1NC(=O)CN1C(=O)c2ccccc2Sc2ccc(C(=O)N3CCCC3)cc21,-6.38% (inactive),
CCS(=O)(=O)N1CCc2cc(C(=O)NCc3ccc(C)cc3)ccc21,-1.18% (inactive),
CCOc1cc(C2c3c(-c4ccc(Br)cc4)n[nH]c3C(=O)N2c2ccc(Cl)cc2)ccc1O (configuration not stated),0.442% (inactive),
CCCCn1cc(S(=O)(=O)c2ccc(OCC)cc2)c(=O)c2cc(OC)c(OC)cc21,-1.29% (inactive),

SMILES,"fluorescence change, negative = quenching",Potency
COc1ccc(CCN2C(=O)N(c3cccc(OC)c3)C(=O)C2CC(=O)Nc2ccccc2)cc1 (configuration not stated),-1.82% (inactive),
O=C(NCCCN1CCN(c2cccc(Cl)c2)CC1)c1nnc(Cc2ccc(F)cc2Cl)o1,-0.155% (inactive),
Cc1c(NC(=O)C(C)(C)C)cccc1-c1nc2ccccc2s1,7.43% (inactive),
CN1c2ccc(Cl)cc2-c2nc(SCC(=O)Nc3cc(F)ccc3F)ncc2S1(=O)=O,0.99% (inactive),
Clc1nc(Cl)c(Cl)c(Cl)c1Cl,-4.5% [at 201 µM] (inactive),
CCn1cc(C(=O)N2CCN(c3cc(Cl)ccc3C)CC2)c(=O)c2cc(S(=O)(=O)N3CCCC3)ccc21,-1.15% (inactive),
Cc1ccc(C)c2sc(NC(=O)c3ccc(S(=O)(=O)N4CCCC4)cc3)nc12,-1.98% (inactive),
Cc1oc2ccc(O)c(CN3CCC(C)CC3)c2c1C(=O)Nc1ccccc1,-29.7% (inactive),
CC(C)(C)c1ccc(C(=O)NCC(c2ccc(Cl)cc2)N2CCOCC2)cc1 (configuration not stated),,10 µM [quencher] (active)
O=C(Nc1ccc2nccnc2c1)c1ccco1,-2.35% (inactive),
Cc1ccccc1C(=O)N(Cc1ccc(N(C)C)cc1)CC1CCCO1 (configuration not stated),0.685% (inactive),
CCn1c(=O)c(=O)n(CC)c2cc(N3CCCCC3)c(NC(=O)c3ccc(Cl)cc3)cc21,-11.1% (inactive),
COc1ccc2c(CN3CCN(S(=O)(=O)c4cccs4)CC3)cc(=O)oc2c1,5.04% (inactive),
CCn1c(=O)cc(OCC(=O)Nc2cc(Cl)c(OC)cc2OC)c2ccccc21,-3.2% (inactive),
CCc1nnc2c3ccccc3nc(N3CCN(c4ccc(C)cc4C)CC3)n12,-3.56% (inactive),
COc1ccc(-c2c(C)nn3c(N4CCC(C(=O)NCCC(C)C)CC4)cc(C)nc23)cc1OC,1.53% (inactive),
CC(NC(=O)c1cc2c(=O)n3ccccc3nc2n(C(C)C)c1=N)c1ccccc1 (configuration not stated),-1.91% (inactive),
O=C(CC1N=C2c3ccccc3N=C(SCc3cccc(Cl)c3)N2C1=O)NCc1ccc2c(c1)OCO2 (configuration not stated),-0.205% (inactive),
Cc1ccccc1CNC(=O)C1CCCN(S(=O)(=O)N(C)c2ccc(F)cc2)C1 (configuration not stated),-1.26% (inactive),
CC(C)CC(=O)NCC(c1ccc2c(c1)OCO2)N1CCN(c2ccc(F)cc2)CC1 (configuration not stated),-0.0801% (inactive),
CCCN(CCC)CCNC(=O)c1ccc2c(c1)NC(=O)C(CS(=O)(=O)Cc1cccc(Br)c1)N2 (configuration not stated),-0.748% (inactive),
CN(C)c1ccc(N/C=C/C(=O)C(F)(F)F)cc1,,44.7 µM [fluorescent] (active)

SMILES,"fluorescence change, negative = quenching",Potency
CC(C)(C)c1ccc(NC(=O)NCc2ccco2)cc1,-4.34% (inactive),
CC(=O)N1CCCc2cc(S(=O)(=O)N3CCC(C(=O)NCc4ccc(F)cc4)CC3)ccc21,-33.4% (inactive),
CC1(C)C(=O)N(Br)C(=O)N1Br,0.683% [at 201 µM] (inactive),
COc1ccc(-c2nnc(SCC(=O)Nc3ccc(C(C)C)cc3)nc2-c2ccc(OC)c(OC)c2)cc1OC,0.883% (inactive),
O=C(Nc1cc(C(F)(F)F)ccc1Cl)c1ccc2c(c1)CCN2S(=O)(=O)c1ccccc1,1.06% (inactive),
Cc1c(-c2nc(-c3ccc4c(c3)OCO4)no2)nnn1-c1ccc(Br)cc1F,0.271% (inactive),
COc1cccc(-c2nc(S(=O)(=O)c3ccc(C)cc3)c(NCc3ccccc3)o2)c1,-2.77% (inactive),
CCOC(=O)C1CCN(c2nc3c(S(=O)(=O)c4ccc(CC)cc4)nnn3c3ccc(Cl)cc23)CC1,3.96% (inactive),
Cc1ccc(Cl)cc1N(C)C(=O)Cn1nc(Cc2cccnc2)c2ccccc2c1=O,-1.68% (inactive),
CCCCNC(=O)CCNC(=O)c1ccc(C(C)(C)C)cc1,-2.87% (inactive),
COc1ccc(Cl)cc1NC(=O)CCn1c(=O)c2cccn2c2ccccc21,2.79% (inactive),
COC(=O)c1cc(NC(=O)c2sc3ccccc3c2Cl)cc(C(=O)OC)c1,3.06% (inactive),
CCOCCCNC(=O)c1c(NC(=O)c2nc(SC)ncc2Cl)sc2c1CCCC2,8.52% (inactive),
COc1cccc(CNC(=O)c2ccc3c(c2)N(Cc2ccc(C(F)(F)F)cc2)C(=O)c2ccccc2S3)c1OC,,31.6 µM [quencher] (active)
O=C(COc1ccc(Cl)cc1)Nc1ccccc1OCc1cc(=O)n2ccccc2n1,-2.29% (inactive),
CCOC(=O)c1c(N)sc(C(C)=O)c1C,1.41% (inactive),
CN(Cc1ccccc1)C(=O)CCS(=O)(=O)c1cc(Br)cc2c1N(C(=O)C1CC1)CC2,-2.08% (inactive),
CCc1ccccc1N1C(=O)CN(S(=O)(=O)CC)CC1(C)C(=O)NC1CCCCC1 (configuration not stated),,17.8 µM [quencher] (active)
Cc1ccccc1OCCSc1nc2ccc(NC(=O)c3ccco3)cc2s1,7.51% (inactive),
Cc1ccc(/C=N/NC(=S)Nc2cccc(S(=O)(=O)N(C)C)c2)o1,-2.71% (inactive),
Cc1ccc(C(=O)Nc2cc3c(cc2N2CCCC2)n(C)c(=O)c(=O)n3C)cc1,5.45% (inactive),
CCc1ccccc1NC(=O)CSc1nc(C)c(C(=O)Nc2ccccc2)c(-c2ccc(Cl)cc2)c1C#N,1.72% (inactive),

SMILES,"fluorescence change, negative = quenching",Potency
CCC(Sc1nnc(-c2ccc(OC)cc2)c(-c2ccc(OC)cc2)n1)C(=O)NC1CCCCC1 (configuration not stated),-0.831% (inactive),
COc1ccc(-c2c(C)nn3c(N4CCC(C(=O)N5CCCCC5)CC4)cc(C)nc23)cc1OC,-3.06% (inactive),
Cc1[nH]c2ccccc2c1C(c1ccccc1)c1cccs1 (configuration not stated),-25.5% (inactive),
COc1c(O)c2c(=O)cc(OC)c3c4c(OC)cc(=O)c5c(O)c(OC)c6c(c(c1C[C@@](C)(O)[C@H]6C(C)=O)c23)c54,,44.7 µM [fluorescent] (active)
O=c1cc(-c2ccc(O)c(O)c2)oc2cccc(O)c12,-7.29% (inactive),
O=C(Nc1ccc(F)cc1F)c1cnn(-c2ccc(F)cc2)c1-n1cccc1,0.454% (inactive),
Cc1ccc(S(=O)(=O)N(Cc2nc(-c3ccc(Cl)cc3)no2)C2CCCCC2)cc1,-9.51% (inactive),
OCCC(F)(F)C(F)(F)C(F)(F)C(F)(F)C(F)(F)C(F)(F)C(F)(F)C(F)(F)F,-3.95% [at 201 µM] (inactive),
COC(=O)c1ccc(NC(=O)CCc2c(C)nc3c(c(C)nn3-c3ccc(C)cc3)c2C)cc1,-1.65% (inactive),
CC1(C)C(=O)N(Cl)C(=O)N1Cl,2.55% [at 201 µM] (inactive),
CN(C)S(=O)(=O)c1cccc(NC(=S)NCc2ccc3c(c2)OCO3)c1,-3.31% (inactive),
CC(C)CCCCCOC(=O)CS,-0.794% [at 201 µM] (inactive),
CCOCCCNC(=O)c1c(NC(=O)Cc2coc3c(C)c(C)ccc23)sc2c1CCC2,-22.2% (inactive),
Cc1csc2nc(COC(=O)c3ccc(NC(=O)COc4ccccc4F)cc3)cc(=O)n12,-0.21% (inactive),
COc1ccccc1N1CCN(c2ncnc3onc(-c4ccc(F)cc4)c23)CC1,-4.64% (inactive),
Cc1ccccc1CN1C(=O)c2ccccc2Sc2ccc(C(=O)NCCCN3CCOCC3)cc21,0.0604% (inactive),
COc1ccc(CNC(=O)Cc2coc3ccc(C(C)C)cc23)cc1,-20.8% (inactive),
O=C(Nc1nnc(S(=O)(=O)N2CCCc3ccccc32)s1)c1cccc(F)c1,-0.796% (inactive),
COCCNC(=O)Nc1ccc2nc(-c3ccco3)c(-c3ccco3)nc2c1,,28.2 µM [quencher] (active)
